# Screens from PubChem.
# DT40 TDP1 CPT: qHTS for Inhibitors of human tyrosyl-DNA phosphodiesterase 1 (TDP1): qHTS in cells in presence of CPT; chicken DT40 Tdp1-/-;hTDP1 cells + 20 nM CPT, ATP luminescence, 48 h; Potency, µM (titrated, usually from 46.2 µM), for inactives: top-dose activity change, negative = growth inhibition, most hits filed as inhibitors; actives 12% (n = 420,000); AID 686979, 2013; further: potency means the concentration at half of the fitted maximal effect; on the % scale 0 is the no-effect control and ±100 the full control effect; nearly all actives have a fitted effect of over 55% in size
#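 Chicken DT40 Tdp1-/- cells complemented with human TDP1, 400 cells/well, exposed to compounds plus 20 nM camptothecin for at least 48 h at 37 C; viability read as ATP content by CellTiter-Glo luminescence.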
# ASM inhibitor: Inhibitors of Secretory Acid Sphingomyelinase (S-ASM): qHTS; Sphingomyelin phosphodiesterase (Homo sapiens), P17405; placental ASM, HMU-PC fluorogenic substrate, 60 min; Potency, µM (top dose mostly 57.5 µM), without a hit: at the highest dose activity change, negative = inhibition, most hits filed as inhibitors; actives 0.006% (n = 340,000); further: potency means the concentration at half of the fitted maximal effect
# Target sequence (P17405 47-631 limits assumed): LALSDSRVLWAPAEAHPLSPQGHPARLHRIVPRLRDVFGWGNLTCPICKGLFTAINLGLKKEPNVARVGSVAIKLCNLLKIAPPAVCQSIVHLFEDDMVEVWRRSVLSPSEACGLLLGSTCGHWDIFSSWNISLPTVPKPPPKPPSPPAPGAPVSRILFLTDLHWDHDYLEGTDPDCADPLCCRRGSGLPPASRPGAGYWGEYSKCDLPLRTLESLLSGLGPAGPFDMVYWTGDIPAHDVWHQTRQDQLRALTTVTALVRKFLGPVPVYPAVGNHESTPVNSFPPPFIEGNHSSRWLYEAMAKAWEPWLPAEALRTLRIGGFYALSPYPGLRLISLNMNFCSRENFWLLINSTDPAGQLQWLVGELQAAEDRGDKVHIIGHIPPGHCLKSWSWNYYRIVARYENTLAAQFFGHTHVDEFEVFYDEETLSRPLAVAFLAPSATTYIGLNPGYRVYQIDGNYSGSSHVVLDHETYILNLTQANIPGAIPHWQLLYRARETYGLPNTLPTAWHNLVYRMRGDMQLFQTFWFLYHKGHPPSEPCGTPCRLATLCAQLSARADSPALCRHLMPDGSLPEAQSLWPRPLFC
#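 HMU-PC0 cleavage (9 uM final) by human placental ASM, 60 min at 37 °C following 10 min compound exposure at RT; stopped at pH 10, fluorescence Ex 386/Em 447 nm.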
# TGFb inhibitor: qHTS for Inhibitors of TGF-b. Potency, µM (top dose mostly 46.1 µM), inactives show at the top dose activity, negative = inhibition, hits mostly inhibitors. HepG2 CAGA-GFP TGF-b/SMAD3 reporter, GFP fluorescence, 18 h; TGF-beta stimulated, 500 pg/mL final. actives 1.2% (n = 410,000); further: potency means the concentration at half of the fitted maximal effect; on the % scale 0 is the no-effect control and ±100 the full control effect; nearly all actives have a fitted effect of over 65% in size
#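 Cell-based qHTS in HEPG2 carrying a CAGA-GFP Smad reporter; compounds added before 500 pg/mL final TGF-beta, 18 h incubation at 37 degrees C, GFP fluorescence quantified per cell by imaging cytometry.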
# TDP1 cell noCPT: qHTS for Inhibitors of human tyrosyl-DNA phosphodiesterase 1 (TDP1): qHTS in cells in absence of CPT | DT40 Tdp1-/- hTDP1 cells, no CPT, ATP luminescence, 48 h | Potency, µM (titrated, usually from 46.2 µM), for inactives: top-dose activity change, negative = growth inhibition, hits mostly inhibitors | actives 15% (n = 420,000); further: potency means the concentration at half of the fitted maximal effect; on the % scale 0 is the no-effect control and ±100 the full control effect; nearly all actives have a fitted effect of over 55% in size
#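 Seeded 400 DT40-hTDP1 cells/well (vehicle DMSO, no 20 nM CPT); pinned compounds; ≥48 hr at 37 °C; CellTiter-Glo luminescence as viability measure.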
# IL1B secr inh: qHTS for Inhibitors of Inflammasome Signaling: IL-1-beta AlphaLISA Primary Screen; THP-1 LPS/ATP IL-1B secretion, AlphaLISA, 16 h; hits give low values; activity change, % at 57.5 µM; actives 4.7% (n = 360,000); AID 743279, 2014; in the data active means activity change below about -50%; inconclusive means mostly about -30% to -49%; further: on the % scale 0 is the no-effect control and ±100 the full control effect
#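 THP-1 cells pretreated 1 hr with compounds (up to 57.5 uM final), then stimulated with LPS (250 ng/mL final) plus ATP (1.25 mM final); secreted IL-1B measured by AlphaLISA after 16 hr, decreased signal indicating inhibition.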
# HepG2 tox: qHTS for Inhibitors of TGF-b: Cytotox Counterscreen; HepG2 CAGA-GFP viability, ATP luminescence, 18 h; Potency, µM (highest dose often 46.1 µM), for inactives: top-dose activity change, negative = cytotoxicity, hits mostly cytotoxic; actives 0.76% (n = 410,000); AID 588856, 2011; further: potency means the concentration at half of the fitted maximal effect
#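 HepG2 CAGA-GFP cells (1000/well, DMEM with 1% FBS) received compound, then TGF-beta at 500 pg/mL final, and were incubated 18 hours at 37 degrees C. Viability was read by CellTiter-Glo luminescence. Media-only wells were set as complete cell-killing and DMSO as no toxicity.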
# The depositor's hits bear a star; i = inactive; ? = inconclusive; . = no result shown. Sampled rows, rich in hits. Any-hit rate of the full collection: about 19%. Unless noted, the call rests on the fitted dose curve; in most records, active means well fitted curve in the direction sought with a large enough effect; inconclusive means small, poorly fitted or top-dose-only effect, or another doubt; inactive means no such curve, though single readings can be large; an effect the other way counts as inactive or inconclusive.
SMILES,DT40 TDP1 CPT,ASM inhibitor,TGFb inhibitor,TDP1 cell noCPT,IL1B secr inh,HepG2 tox
C(=N\N1CCN(Cc2ccccc2)CC1)/c1ccc(-c2ccccc2)cc1,-30%,-6%,-3%,?,-1,-23%
Cc1ccc(Sc2ccc(N3CCCC(C(=O)Nc4ccc(F)cc4)C3)nn2)cc1 (stereo not given),?,.,?,?,.,-5%
CCCn1cnc2c1c(=O)n(CCCCC(C)=O)c(=O)n2C,-18%,-5%,1%,-7%,.,-5%
CC(C)c1nc2ccc(C(=O)NCCCN3CCN(c4cccc(Cl)c4)CC3)cc2o1,18µM*,.,?,21µM*,.,-18%
COc1ccc(N2CCN(C(=O)c3ccccc3Br)CC2)c([N+](=O)[O-])c1,?,-11%,-10%,15µM*,-61*,-19%
O=C(NCc1ccc2c(c1)OCO2)c1ccc2c(c1)N(Cc1ccccc1F)C(=O)c1ccccc1S2=O (stereo not given),-34%,.,6%,21µM*,.,-1%
c1ccc2c(c1)Sc1cnccc1N2CC1CO1 (stereo not given),4.1µM*,.,-2%,10µM*,-11,-21%
CCN(CC)C(=O)c1cccc(-c2csc(C(O)c3ccco3)n2)c1 (stereo not given),21µM*,.,1%,?,0,-14%
COc1ccc(NC(=O)CN(C)C(=O)CNC(=O)c2cccs2)cc1,17%,2%,-13%,4%,0,-59%
O=C(NCCc1ccccc1)Nc1ccc(Cl)cc1,-7%,3%,10%,-8%,-4,2%
CC1C(=O)C(C)C(c2cc(Br)ccc2O)NC1c1cc(Br)ccc1O (stereo not given),-26%,-17%,16µM*,?,-97*,-97%
COc1ccc(N2CC(NC(=O)COc3ccc4ccccc4c3)CC2=O)cc1OC (stereo not given),-27%,.,6%,-23%,.,-1%
Nc1ccn(CC(=O)N[C@H](CO)Cc2c[nH]c3ccccc23)c(=O)n1,15%,5%,-24%,-5%,12,-9%
Cc1ccc(C2=NN(C(=O)c3cccs3)C(c3ccccc3O)C2)cc1 (stereo not given),?,15%,?,?,-26,-100%
CCOc1ccc(C(=O)NCC(=O)Nc2cc(C)ccn2)cc1OCC,2%,2%,-1%,24%,?,25%
COc1ccc(-c2cc(C3CCN(c4cc(Cl)nc(N)n4)CC3)[nH]n2)cc1,23µM*,?,?,23µM*,?,-30%
O=[N+]([O-])c1cccc(OCCCN2CCC(Cc3ccccc3)CC2)c1,?,0%,?,?,-73*,-34%
CCOC(=O)C1CCN(C(=O)c2cccnc2Oc2ccc(Cl)cc2)CC1,?,5%,3%,?,-9,-18%
COc1ccc(NC(=O)c2ccc(-c3ccccc3C(F)(F)F)o2)cc1,?,-6%,?,16µM*,2,1%
COc1cc(NC(=O)c2cn(C3CCCC3)c(=O)c3c2c2ccccc2n3C)cc(OC)c1OC,?,.,-8%,18µM*,.,-6%
O=C(Cn1c(=O)n(CCCS(=O)(=O)C2CCCCC2)c(=O)c2ccccc21)Nc1ccccc1F,-30%,.,-5%,-9%,.,-12%
O=C(NCC(c1cccnc1)N1CCN(Cc2ccccc2)CC1)C(=O)Nc1ccc(F)cc1 (stereo not given),18µM*,.,-20%,23µM*,.,-26%
O=C(O)C1=CC[C@@H](c2ccc(Cl)cc2)N(S(=O)(=O)c2ccc(Cl)cc2)[C@H]1c1ccc(Br)cc1,?,-11%,13µM*,?,51,-89%
O=C(Nc1ccc(O)c(-c2nc3ccccc3s2)c1)c1cccs1,-6%,.,?,-21%,25,-21%
O=C(/C=C/[C@H]1O[C@@H](n2cnc3c(NC(=O)c4ccccc4)ncnc32)[C@H](O)[C@@H]1O)NCC1CCCO1 (stereo not given in full),17%,.,-3%,3%,?,-10%
SMILES,DT40 TDP1 CPT,ASM inhibitor,TGFb inhibitor,TDP1 cell noCPT,IL1B secr inh,HepG2 tox
CCOc1ccc(C(=O)NC(=S)N(Cc2ccccc2)Cc2ccccc2)cc1,21µM*,-7%,-19%,?,1,-15%
C[C@@H]1CN([C@@H](C)CO)C(=O)c2cc(NC(=O)C3CCCCC3)ccc2O[C@@H](C)CCCCO[C@@H]1CN(C)Cc1ccncc1,-20%,.,8%,-21%,-4,-4%
CN(Cc1ccccc1)CC(O)COc1ccc(CNCc2cccnc2)cc1 (stereo not given),23µM*,0%,3%,?,-14,-9%
COc1ccc(C2=NN(C(=S)Nc3ccccc3)C(c3ccccc3)C2)cc1 (stereo not given),?,-4%,13%,18µM*,-11,-7%
CCCC(=O)N1CCCC1(C)C(=O)Nc1ccc(C)c(C)c1 (stereo not given),5%,.,27%,-16%,-1,13%
CCCCNC(=S)NNC(=O)CCn1nc(C)c(Br)c1C,6.3µM*,3%,-15%,5.6µM*,7,-6%
COc1ccc(C2OC34CCCCC3C(C#N)(C#N)C2(C#N)C(=N)O4)cc1 (stereo not given),5.8µM*,i,13%,7.3µM*,19,0%
O=C(O)c1cccc(Nc2nc(N3CCOCC3)nc(N3CCOCC3)n2)c1,?,6%,1%,-18%,-1,-4%
COc1ccc(OC)c(N=c2oc3cc(O)ccc3cc2C(N)=O)c1,15µM*,i,14%,?,-23,-53%
Cc1cc(C)cc(OCCNC(=O)C2CCN(S(=O)(=O)c3ccccc3)CC2)c1,-25%,-2%,-7%,-4%,-15,-11%
CCOC(=O)c1ccccc1NS(=O)(=O)c1ccc(C)cc1,?,-1%,7%,?,-8,-10%
CC(=O)Nc1ccc(C=NNc2ccc([N+](=O)[O-])cn2)cc1,23µM*,4%,0%,-25%,9,-5%
Cc1c(C(=O)Nc2cccc(Cl)c2)oc2ccc(S(=O)(=O)N3CCC4(CC3)OCCO4)cc12,9.2µM*,?,1%,18µM*,0,0%
O=C(Nc1ccc(Cl)c(Cl)c1)C1=Cc2ccccc2OC1,?,-10%,?,23µM*,?,-46%
COc1ccc(C(=O)Oc2cc(-c3ccc(OC)c(OC)c3)cc(=O)c3c(C)oc(C)c23)cc1,?,.,-5%,18µM*,.,-7%
O=C(CSc1oc(-c2ccccc2)nc1S(=O)(=O)c1ccc(Cl)cc1)c1ccccc1,15µM*,.,1%,18µM*,.,-8%
CCOc1cccc(/C=C/c2cc(C(=O)O)c3ccccc3n2)c1OC,-11%,32%,2%,-7%,-2,1%
